We go through 93 compounds from PubChem BioAssay AID1304 (The Scripps Research Institute Molecular Screening Center, 2008).

Hit rate of the full screen: of about 220,000 compounds, about 800 (0.36%) were called active. Cut-off read from the data, not from the text of the source: active = activation above about 33% (passing the limit was not always enough); inactive = the rest. Shown is part of a subset that was picked to be rich in actives.

This assay deals with Neuropeptide Y receptor type 1 (Homo sapiens) (UniProt P25929). Description: activation enhancers of human NPY-Y1 – cell-based, primary screen (AID 1304).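 Note: cells stimulated with NPY at EC10 then isoproterenol at EC100; 0% = low agonist plus stimulus and 100% = saturating agonist plus stimulus.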 The note with it: NPY-Y1 expressing cells, potentiator/agonist activation; at 3.6 µM; hits give high values.
Sequence of Neuropeptide Y receptor type 1 (Homo sapiens) (P25929 whole entry, looked up): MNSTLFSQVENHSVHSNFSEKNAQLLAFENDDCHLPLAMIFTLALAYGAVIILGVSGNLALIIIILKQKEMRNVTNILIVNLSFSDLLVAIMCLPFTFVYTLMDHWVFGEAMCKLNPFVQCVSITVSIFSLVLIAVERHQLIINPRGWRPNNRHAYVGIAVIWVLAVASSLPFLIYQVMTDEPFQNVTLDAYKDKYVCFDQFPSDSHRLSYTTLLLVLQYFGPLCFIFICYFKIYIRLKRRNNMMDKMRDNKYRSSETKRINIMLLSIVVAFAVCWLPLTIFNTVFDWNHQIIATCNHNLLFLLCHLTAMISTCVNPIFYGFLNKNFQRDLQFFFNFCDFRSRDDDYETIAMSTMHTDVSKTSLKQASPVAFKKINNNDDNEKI
In the case of `Cc1ccccc1-n1nnc2c(=O)oc3ccccc3c21`, the activation is 65.8% (active).
Under `Nc1nc(O)c(CC(=O)O)s1` stands -3.67% (inactive); under `C/C(=N\NC(=O)NC1CCCCC1)c1ccc(OC(F)F)cc1OC(F)F`, -17% (inactive).
In the case of `C/C(=N\NC(=O)c1ccc(CSc2nc(C)cc(C)n2)cc1)C1CCCCC1` it was 1.93% (inactive).
Under `Cc1noc(COc2ccccc2OCC(O)CNC(C)(C)C)n1` (stereo not drawn) stands 111% (active); under `C#CCOCCOCCOCCNc1nc(N2CCN(C(=O)[C@H](Cc3ccc(O)cc3)n3cc(C(N)CC(C)C)nn3)CC2)nc(N2CCN(C(=O)[C@H](CCC(=O)O)n3cc(C(N)[C@H](C)CC)nn3)CC2)n1` (stereo partly drawn), -15% (inactive); under `O=C(Nc1cccc(S(=O)(=O)Nc2ccc(Cl)cc2)c1)c1ccc2c(c1)OCCO2`, 43.8% (active).
In the case of `CC(O)c1nc2c(c(=O)n(C)c(=O)n2C)n1C` (stereo not drawn), the activation was 11.7% (inactive).
Under `O=C(CN1C(=O)CC(c2ccccc2)S(=O)(=O)c2ccccc21)NC1CCCC1` (stereo not drawn) stands -1.33% (inactive).
For `Cc1ccc(C)c(NC(=O)CSc2nc3c(oc4ccccc43)c(=O)n2-c2ccccc2)c1`, the activation is -11.9% (inactive).
Under `Cc1cc(Cl)ccc1NC(=S)NCCCN1CCCC1=O` stands 3.39% (inactive); under `CC1CCCCC1NC(=O)CN1CCC(O)(c2ccc3c(c2)OCO3)CC1` (stereo not drawn), 3.89% (inactive); under `O=C1/C(=C/c2coc3ccc(O)cc3c2=O)SC(=S)N1c1ccccc1`, 47% (active).
In the case of `CCOc1ccc(/C=N/OCC(=O)NCc2cccs2)cc1` it was -0.95% (inactive); in that of `Cn1cnnc1SCC(=O)NNC(=O)COc1ccc(Br)cc1`, -5.38% (inactive).
Under `CC(C)(C)CC(C)(C)NCC(O)COCCOc1ccc(Br)cc1` (stereo not drawn) stands -16.3% (inactive); under `CC(=O)c1ccc(-c2nnc(CCC(=O)N(C)Cc3cnc4ccccn34)o2)s1`, 10.1% (inactive).
Turning to `Cc1ccccc1NC(=O)NNC(=O)OC(C)(C)C`, the activation is -4.21% (inactive).
Under `O=C(c1cc(-c2ccc(O)cc2)on1)N1CCCc2ccccc21` stands -13.9% (inactive).
Under `CO/N=C/c1cn(-c2ccc(Cl)cc2)nn1` stands -2.97% (inactive); under `Nc1nc(SCC(=O)NNc2c(Cl)cc(Cl)cc2Cl)n[nH]1`, 3.91% (inactive); under `CC(=O)NC(=S)NNC(=O)c1ccc(Br)cc1`, -6.38% (inactive).
Take `O=C(NCCCN1CCN(Cc2ccccc2)CC1)C1CCN(S(=O)(=O)N2CCCC2)CC1`: the activation was -28.8% (inactive).
On to `COC(=O)c1sc(C(F)(F)F)c(-c2ccccc2)c1S(=O)(=O)N(C)C`, for which the activation is 5.29% (inactive).
In the case of `CC(C)(C)NC(=O)Cn1c(SCC(=O)Nc2nccs2)nc2ccccc21` it was -9.44% (inactive); in that of `CC(NS(=O)(=O)c1ccccc1)c1n[nH]c(=S)n1-c1ccccc1` (stereo not drawn), 30% (inactive); in that of `Cc1ccc(NC(=O)/C(=C/c2ccc([N+](=O)[O-])cc2)NC(=O)c2ccccc2)cc1`, 30.3% (inactive).
Under `O=c1c(/C=N/O)coc2ccc(Cl)cc12` stands 19.5% (inactive); under `O=C(NCCc1csc(-c2ccccc2)n1)c1ccccc1F`, -10.8% (inactive).
Under `O=C(CCn1ccc([N+](=O)[O-])n1)Nc1nccs1` stands 7.17% (inactive).
With `OC(COCc1ccco1)CN1CCN(c2ccccc2)CC1` (stereo not drawn), the activation was 9.46% (inactive).
As to `COCCCNC(NC(=O)c1ccc(OC)cc1)C(Cl)(Cl)Cl` (stereo not drawn), the activation was 15.6% (inactive).
With `CCc1cc(-c2n[nH]c(=S)n2CC(C)C)cs1`, the activation was -23.7% (inactive).
Under `COc1cc(C(=O)Nc2cc(C(F)(F)F)ccc2N2CCOCC2)ccc1O` stands -20.3% (inactive).
Regarding `CC1=C/C(=N\S(=O)(=O)c2ccccc2)C(C(C)C)=CC1=O`, the activation was 2.13% (inactive).
Under `Cc1nccn1CCC1CCCCN1C(=O)CCc1nnc(-c2ccsc2)o1` (stereo not drawn) stands 5.94% (inactive); under `COc1ccc(/C=N/NC(=O)Nc2ccc3nsnc3c2)c(OC)c1`, 7.9% (inactive); under `CC(O)CNCCOc1cccc(Oc2ccccc2)c1` (stereo not drawn), -10% (inactive).
For the compound `O=[N+]([O-])c1cc(Cl)cc(/C=N/NC(=S)Nc2cc(S(=O)(=O)N3CCOCC3)ccc2Cl)c1O`, the activation is 77.5% (active).
Under `Fc1ccc(-c2csc(-c3ccc(C4SCCS4)cc3)n2)cc1F` stands -5.29% (inactive); under `CC(=O)c1cccc(NC(=O)Nc2ccc(C)cc2)c1`, -1.32% (inactive); under `O=C(O)C1C2C=CC(O2)C1C(=O)NCCc1cccc(Cl)c1` (stereo not drawn), 1.36% (inactive).
Regarding `Clc1ccc(C2=CSC3=Nc4cccc5cccc(c45)N23)cc1`, the activation was -26.6% (inactive).
Under `CCOC(=O)c1cccc(NC(=O)CN(c2ccc(C)cc2)S(=O)(=O)c2c(C)noc2C)c1` stands 18.8% (inactive).
In the case of `Cc1cc(C)c(NC(=O)c2oc3ccccc3c2COc2ccccc2)c(C)c1` it was -49.2% (inactive); in that of `COc1cccc(CNC(=O)CCC2CCCN(Cc3ccc(OC(F)F)cc3)C2)c1` (stereo not drawn), 4.57% (inactive); in that of `Cc1ccccc1OCC(O)CN1CCN(c2ccccn2)CC1` (stereo not drawn), 29.6% (inactive).
In the case of `Cc1coc2c(O)cc3c(c12)OC1(N2CCCCC2)C(=O)NCCCC31` (stereo not drawn) it was 90.8% (active).
Consider `Cc1ccc(C(=O)N2CCN(C(=O)N3CCOCC3)CC2)cc1`, for which the activation is -5.88% (inactive).
Under `CC(C)NC(=O)c1ccc(Sc2ccccc2)c([N+](=O)[O-])c1` stands 4.46% (inactive); under `CCC(C)Cn1c(O)cc2nn(-c3nc4ccccc4s3)c(=O)c-2c1C` (stereo not drawn), 13.9% (inactive).
Under `Cc1nn2c(NCCN(C)C)c3c(nc2c1-c1ccccc1)CCC3` stands 22.6% (inactive); under `CSc1nc(-c2ccco2)nn1C(=O)c1ccccc1Cl`, 56.1% (active); under `CCOC(=O)CCCNC(=O)COC(=O)/C=C/c1ccc2c(c1)OCO2`, -7.21% (inactive).
With `Cc1ccccc1Nc1c(-c2ccccc2)nc2ncccn12`, the activation is 46.3% (inactive).
Turning to `COc1cccc2cc(S(=O)(=O)c3ccc(C)cc3)/c(=N/NS(=O)(=O)c3ccc(C)cc3)oc12`, the activation was 2.71% (inactive).
As for `Cc1noc(COc2ccccc2OCc2onc(C)c2Cl)c1Cl`, the activation is -31.2% (inactive).
Under `COC(=O)c1ccc(NC(=O)CN(c2ccc(C)cc2)S(=O)(=O)c2c(C)n[nH]c2C)cc1` stands 38.8% (active); under `COc1ccc(C(=O)Nc2ccc(-n3nncc3C(C)(C)C)cc2)cc1`, 1.57% (inactive).
Consider `COC(=O)c1ccc(NC(=O)Nc2ccc(C)cc2)cc1`, for which the activation is 101% (active).
In the case of `O=C(O)/C=C/C(=O)Nc1ccc(F)cc1F` it was -9.35% (inactive); in that of `C[C@@H]1NC(=O)c2cc([N+](=O)[O-])cc(F)c2NCCC[C@@H](C(N)=O)NC(=O)[C@H](CC(N)=O)NC1=O`, 3.2% (inactive).
Take `Oc1ccc(/C=N/Nc2ccc(C(F)(F)F)cn2)cc1O`: the activation is 54.9% (active).
Under `CCOc1ccc(C2NC(=S)NC3=C2CCc2ccccc23)cc1` (stereo not drawn) stands 10.5% (inactive).
In the case of `Cc1c(CN2CCCCC2)c(O)n(CCO)c(=O)c1C#N` it was 10.5% (inactive).
Under `COc1ccccc1C(c1nnnn1C(C)(C)C)N1CCN(Cc2ccccc2)CC1` (stereo not drawn) stands -17.5% (inactive).
As for `CC(=O)N1CC[n+]2c(-c3ccc([N+](=O)[O-])cc3)csc21`, the activation was 13.5% (inactive).
In the case of `S=c1[nH]nc(-c2cc(-c3ccccc3)n[nH]2)n1/N=C/c1c2ccccc2cc2ccccc12`, the activation was 6.62% (inactive).
Consider `CCSc1sc(CC)cc1C=O`, for which the activation is -2.95% (inactive).
In the case of `Cc1cccc(C)c1Nc1c(-c2ccccc2O)nc2ncccn12` it was 80.8% (active).
In the case of `O=C(/C=C/c1cnc2ccccc2n1)NC1CCCCCC1`, the activation is -3.45% (inactive).
For `Cc1cc(NC(=O)COC(=O)COc2ccc(Cl)cc2C)c([N+](=O)[O-])cc1C`, the activation was -0.92% (inactive).
In the case of `CN(C)Cc1c(O)ccc2occ(C(O)c3ccccc3)c12` (stereo not drawn) it was 105% (active).
In the case of `CCN(CC)CC(=O)c1c[nH]c2ccc(OC)cc12` it was -5.01% (inactive); in that of `Cc1ccc(-c2ccc(/C=C(\C#N)C(N)=S)o2)c([N+](=O)[O-])c1`, 8.63% (inactive); in that of `O=C(CC1SCCNC1=O)Nc1ccc(Cl)c(Cl)c1` (stereo not drawn), 8.97% (inactive).
As to `Cc1ccc(C)c(Cn2cnc3c(oc4ccccc43)c2=O)c1`, the activation was -12.5% (inactive).
On to `OC(COc1cccc2ccccc12)CN1CCN(c2ccccn2)CC1` (stereo not drawn), for which the activation was 50.8% (active).
`Cc1cnc(C(=O)OCC(=O)N2CCc3ccccc32)cn1`: the activation was -19.3% (inactive).
Under `CC(=O)Nc1ccc(S(=O)(=O)NCCc2ccccc2)cc1` stands -20.2% (inactive); under `CCNS(=O)(=O)c1ccc(NC(=O)Nc2cccc(C(F)(F)F)c2)cc1`, 47.1% (active).
In the case of `O=C(NCCCNc1ccc([N+](=O)[O-])cc1Cl)c1ccccc1F` it was -0.79% (inactive); in that of `CCOc1ccc(C(=O)NC(=S)Nc2ccc(NC(=O)C(C)C)cc2)cc1[N+](=O)[O-]`, -12.8% (inactive); in that of `Cc1nnc(SCC2=C(C(=O)O)N3C(=O)C(NC(=O)Cn4nc(C)c(Cl)c4C)C3SC2)s1` (stereo not drawn), -9.62% (inactive).
As for `CCOc1ncccc1C(=O)N(C)CC(=O)Nc1ccc(F)cc1`, the activation is -13.4% (inactive).
In the case of `O=C1CC(c2cccc(Cl)c2)CC(O)=C1C=Nc1ccccc1` (stereo not drawn) it was -11.9% (inactive); in that of `CCCCCCCCc1c(O)nc(-n2[nH]c(C)c(CCO)c2=O)[nH]c1=O`, 11.5% (inactive); in that of `Cn1nc(C(F)(F)F)cc1C(=O)O`, -6.07% (inactive).
Take `O=C(CSc1nnc(-c2ccncc2)n1-c1ccc(Cl)cc1)Nc1ccc(C(=O)O)cc1`: the activation is -5% (inactive).
Consider `COCCCNC(=S)N1CCCC(c2nc3cc(C)c(C)cc3[nH]2)C1` (stereo not drawn), for which the activation was 8.07% (inactive).
In the case of `Cc1cc(C)cc(OCC(=O)NCc2cc(C)nc3ccccc23)c1`, the activation is 0.39% (inactive).
As for `C#CCOCCOCCOCCNc1nc(N2CCN(C(=O)[C@H](CCCCN)n3cc([C@@H](N)C(C)CC)nn3)CC2)nc(N2CCN(C(=O)[C@H](Cc3ccc(O)cc3)n3cc([C@@H](N)C(C)CC)nn3)CC2)n1` (stereo partly drawn), the activation is 111% (active).
With `CCOC(=O)/C(N=Nc1cc(C(=O)O)cc(C(=O)O)c1)=C(\O)CCl`, the activation was -8% (inactive).
